Reference: PubChem BioAssay (NCATS)
Records with an inconclusive call do not appear. Entries that show only a call come without a potency. Calls of active or inactive are those of the source. Calls follow the shape of the full dose curve. Square brackets hold non-standard residues; d marks the D form. Peptide text beside a SMILES is read from it. ξ: configuration not given here. d(hArg(Et2)) = CCN=C(NCC)NCCCC[C@@H](N)C(=O)O; hArg(Et2) = CCN=C(NCC)NCCCC[C@H](N)C(=O)O; Phe(4-Cl) = N[C@@H](Cc1ccc(Cl)cc1)C(=O)O; ξ2Nal = NC(Cc1ccc2ccccc2c1)C(=O)O; 3Pal = N[C@@H](Cc1cccnc1)C(=O)O; ξP = O=C(O)C1CCCN1

Assay: Primary qHTS for Huh7 cytotoxicity: counterscreen for inhibitors of MERS-S pseudotyped particle cell entry (AID 1479147)
Conditions: cell viability read-out; series mostly up to 57.1 µM

| SMILES | Potency |
| --- | --- |
| CCOC(=O)[C@H](C)C[C@@H](Cc1ccc(-c2ccccc2)cc1)NC(=O)CCC(=O)O | inactive |
| O=S(O)CNc1ccc(S(=O)(=O)c2ccc(NCS(=O)O)cc2)cc1 | inactive |
| CCCCC(CC)CCC(CC(C)C)OS(=O)(=O)O (configuration not stated) | inactive |
| CCOC(=O)[C@H](CS)NCCN[C@@H](CS)C(=O)OCC | inactive |
| O=c1[nH]cnc2c([C@@H]3N[C@H](CO)[C@@H](O)[C@H]3O)c[nH]c12 | inactive |
| CO[C@H]1O[C@@H]2O[C@@]3(C)CC[C@H]4[C@H](C)CC[C@@H]([C@@H]1C)[C@@]24OO3 | inactive |
| COC(=O)N[C@H](C(=O)N1CCC[C@H]1c1ncc(-c2ccc3c(c2)O[C@@H](c2ccccc2)n2c-3cc3cc(-c4cnc([C@@H]5CCCN5C(=O)[C@@H](NC(=O)OC)C(C)C)[nH]4)ccc32)[nH]1)C(C)C | inactive |
| C=C1/C(=C/C=C2\CCC[C@]3(C)[C@@H]([C@H](C)CCCC(C)(C)O)CC[C@@H]23)C[C@@H](O)[C@@H](OCCCO)[C@@H]1O | inactive |

Assay: Primary qHTS for inhibitors of MERS-S pseudo-typed particle cell entry (AID 1479149); also: nearly all actives have a fitted effect of over 60% in size
Conditions: MERS-S pseudotyped particle entry, luciferase; series mostly up to 57.1 µM

| SMILES | Potency |
| --- | --- |
| CCOC(=O)COc1ccc2c(C)c(CCN(CC)CC)c(=O)oc2c1 | inactive |
| O=[N+]([O-])c1ccc(/C=C/c2cccc(CO)n2)o1 | inactive |
| COCC(=O)Nc1cc(Sc2ccccc2)ccc1N=C(NC(=O)OC)NC(=O)OC | inactive |
| CCC(C)C(NC(=O)C(Cc1ccc(O)cc1)NC(=O)C(NC(=O)C(CCCN=C(N)N)NC(=O)C(N)CC(=O)O)C(C)C)C(=O)NC(Cc1cnc[nH]1)C(=O)N1CCCC1C(=O)NC(Cc1ccccc1)C(=O)O (configuration not stated) | inactive |
| OC[C@H]1O[C@@H](O)[C@H](O)[C@@H](O)[C@@H]1O | inactive |
| COCC1=C(C(=O)OC(C)OC(=O)OC(C)C)N2C(=O)[C@@H](NC(=O)/C(=N/OC)c3csc(N)n3)[C@H]2SC1 (some centres not stated) | inactive |
| CC(Cc1ccc2c(c1)OCO2)NCC(O)c1ccc(O)c(O)c1 (configuration not stated) | inactive |
| OC[C@H]1O[C@@H](OC[C@H]2O[C@@H](O[C@@H]3[C@@H](O)[C@H](O)O[C@H](CO)[C@H]3O)[C@H](O)[C@@H](O[C@@H]3O[C@H](CO)[C@@H](O)[C@H](O)[C@H]3O)[C@@H]2O)[C@H](O)[C@@H](O)[C@@H]1O | inactive |
| CC(C)(C)c1ccc(CN2CCN(C(c3ccccc3)c3ccc(Cl)cc3)CC2)cc1 (configuration not stated) | inactive |
| CC1=CC(O)CC(C)(C)C1/C=C/C(C)=C/C=C/C(C)=C/C=C/C=C(C)/C=C/C=C(C)/C=C/C1=C(C)CC(O)CC1(C)C (configuration not stated) | inactive |
| O=C(N[C@H]1CCS[C@H]2CCC[C@@H](C(=O)O)N2C1=O)[C@@H](S)Cc1ccccc1 | inactive |
| CC1(C)S[C@@H]2[C@H](NC(=O)C(C(=O)O)c3ccsc3)C(=O)N2[C@H]1C(=O)O (some centres not stated) | inactive |
| NCCNc1ccc(NCCN)c2c1C(=O)c1ccncc1C2=O | inactive |
| CC1(C)S[C@@H]2[C@H](NC(=O)[C@H](N)c3ccccc3)C(=O)N2[C@H]1C(=O)OCOC(=O)[C@@H]1N2C(=O)C[C@H]2S(=O)(=O)C1(C)C | inactive |
| Cc1cc(Nc2ccccc2C(=O)O)ccc1Cl | inactive |
| CO/N=C(\C(=O)N[C@@H]1C(=O)N2C(C(=O)O)=C(CSc3nnnn3C)CS[C@H]12)c1csc(N)n1 | inactive |
| ClCC1CO1 (configuration not stated) (tested in a mixture with another compound) | inactive |
| CNC(C)[C@@H](O)c1ccc(O)cc1 (some centres not stated) | inactive |
| CCCCCCCCCCCCCCCCCCCCCC(=O)Nc1ccn([C@@H]2O[C@H](CO)[C@@H](O)[C@@H]2O)c(=O)n1 | inactive |
| CC(C)(C)c1ccc2c(S(=O)(=O)O)c(C(C)(C)C)ccc2c1 | inactive |

| SMILES | Potency |
| --- | --- |
| C[N+](C)(C)C1CCC(CC2CCC([N+](C)(C)C)CC2)CC1 (configuration not stated) | inactive |
| CCOC(=O)C=C(C)C=CC[C@@H](C)CCCC(C)C | inactive |
| CCNC(=NCCCC[C@H](NC(=O)[C@H](CC(C)C)NC(=O)[C@@H](CCCCN=C(NCC)NCC)NC(=O)[C@@H](Cc1ccc(O)cc1)NC(=O)[C@@H](CO)NC(=O)[C@H](Cc1cccnc1)NC(=O)[C@H](Cc1ccc(Cl)cc1)NC(=O)C(Cc1ccc2ccccc2c1)NC(C)=O)C(=O)N1CCCC1C(=O)N[C@H](C)C(N)=O)NCC (some centres not stated) (Ac-[ξ2Nal][Phe(4-Cl)][3Pal][dS][dY][d(hArg(Et2))]L[hArg(Et2)][ξP][dA]-NH2) | inactive |
| C[C@@H]1CCC[C@H](C)N1NC(=O)c1ccc(Cl)c(S(N)(=O)=O)c1 | inactive |
| CC1(C)[C@H](C=C(Cl)Cl)[C@@H]1C(=O)OCc1c(F)c(F)cc(F)c1F | inactive |
| O1[As]2O[As]1O2 | inactive |
| CCCc1ccc(C(=O)O)cc1 | inactive |
| C[C@]12C[C@@H]3S[C@H]3C[C@@H]1CC[C@H]1[C@H]3CC[C@@H](O)[C@@]3(C)CC[C@@H]12 | inactive |
| CC(C)(C)NC(=O)[C@@H]1C[C@@H]2CCCC[C@H]2CN1C[C@@H](O)[C@H](Cc1ccccc1)NC(=O)[C@H](CC(N)=O)NC(=O)c1ccc2ccccc2n1 | inactive |
| CO[C@@H]1[C@H](C)OC(O[C@H]2CC(Oc3cc4cc5c(c(O)c4c(O)c3C)C(=O)[C@@H](OC3C[C@@H](OC4C[C@H](OC6C[C@](C)(O)[C@@H](OC(C)=O)[C@H](C)O6)[C@@H](O)[C@H](C)O4)[C@H](O)[C@@H](C)O3)[C@H]([C@@H](OC)C(=O)[C@@H](O)[C@H](C)O)C5)O[C@@H](C)[C@H]2OC(C)=O)C[C@@H]1O (some centres not stated) | inactive |
| CC[C@H]1OC(=O)C[C@@H](O)[C@H](C)[C@@H](OC2OC(C)C(O)C(N(C)C)C2O)[C@@H](CCN2CCCCC2)C[C@@H](C)C(=O)/C=C/C(C)=C/[C@@H]1CN1CCCCC1 (some centres not stated) | inactive |
| CCOC(=O)[C@H](C)C[C@@H](Cc1ccc(-c2ccccc2)cc1)NC(=O)CCC(=O)O | inactive |
| O=S(O)CNc1ccc(S(=O)(=O)c2ccc(NCS(=O)O)cc2)cc1 | inactive |
| CCCCC(CC)CCC(CC(C)C)OS(=O)(=O)O (configuration not stated) | inactive |
| CCOC(=O)[C@H](CS)NCCN[C@@H](CS)C(=O)OCC | inactive |
| O=c1[nH]cnc2c([C@@H]3N[C@H](CO)[C@@H](O)[C@H]3O)c[nH]c12 | inactive |
| CO[C@H]1O[C@@H]2O[C@@]3(C)CC[C@H]4[C@H](C)CC[C@@H]([C@@H]1C)[C@@]24OO3 | inactive |
| COC(=O)N[C@H](C(=O)N1CCC[C@H]1c1ncc(-c2ccc3c(c2)O[C@@H](c2ccccc2)n2c-3cc3cc(-c4cnc([C@@H]5CCCN5C(=O)[C@@H](NC(=O)OC)C(C)C)[nH]4)ccc32)[nH]1)C(C)C | inactive |
| C=C1/C(=C/C=C2\CCC[C@]3(C)[C@@H]([C@H](C)CCCC(C)(C)O)CC[C@@H]23)C[C@@H](O)[C@@H](OCCCO)[C@@H]1O | inactive |
